Measured values: PubChem BioAssay (Tox21)
Records with an inconclusive call do not appear. A call without a number means that no potency is given here. Calls of active or inactive are those of the source. The call rests on the fitted dose curve; in most records, active means well fitted inhibition curve with a large enough effect in the repeat runs; inconclusive means weak or mixed curves; inactive means no such curve, though single readings can be large or run the other way.

molecular target: Cytochrome P450 2D6 (Homo sapiens) (UniProt P10635); experiment: Cytochrome P450 Family 2 Subfamily D Member 6 (CYP2D6) small molecule antagonists: luciferase reporter qHTS assay (AID 1671196); conditions: P450-Glo CYP2D6 enzyme assay, luciferin luminescence, 1 h; series mostly up to 115 µM; further: nearly all actives have a fitted effect of over 50% in size
Sequence (P10635 whole entry, looked up): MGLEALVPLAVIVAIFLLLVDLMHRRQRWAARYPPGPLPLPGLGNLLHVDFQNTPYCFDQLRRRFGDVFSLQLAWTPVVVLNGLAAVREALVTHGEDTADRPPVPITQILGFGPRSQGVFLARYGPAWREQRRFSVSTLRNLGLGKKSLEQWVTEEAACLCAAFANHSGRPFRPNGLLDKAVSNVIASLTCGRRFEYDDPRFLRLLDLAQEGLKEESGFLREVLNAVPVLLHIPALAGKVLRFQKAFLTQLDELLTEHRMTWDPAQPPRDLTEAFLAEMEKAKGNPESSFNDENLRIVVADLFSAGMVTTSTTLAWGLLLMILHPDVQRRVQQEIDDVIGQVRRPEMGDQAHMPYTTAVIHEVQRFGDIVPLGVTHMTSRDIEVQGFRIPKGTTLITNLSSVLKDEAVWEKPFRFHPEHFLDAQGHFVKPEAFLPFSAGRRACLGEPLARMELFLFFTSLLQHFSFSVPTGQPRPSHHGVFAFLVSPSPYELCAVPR
Source text: U.S. Tox21 Program National Center for Advancing Translational Sciences [NCATS] U.S. Environmental Protection Agency [EPA] National Institutes of Environmental Health Sciences [NIEHS] National Toxicology Program [NTP] U.S. Food and Drug Administration [FDA] Tox21 Assay Overview: Cytochrome P450 (CYP) enzymes are membrane-bound hemeproteins that play a key role in metabolism of drugs and xenobiotics. Evaluation of the effect of chemicals on CYP isozymes is useful to minimize the adverse drug reactions and toxicities in drug development process. Tox21 chemicals were tested for their effect on CYP enzyme activities by using P450-Glo (TM) screening systems (Promega Corporation, Madison, WI). These systems provide a luminescent method containing proluciferin substrates and are converted to luciferin products by CYP isozymes. The luciferin products formed are detected with a luciferin detection reagent, and the amount of light produced is proportional to CYP activity. P450-Glo (TM) CYP2D6 screening system (Catalog. No. V9890) was used to detect the compounds that interfere in CYP2D6 activity.
Tox21 Assay Protocol Summary: Two ul of enzyme-substrate mix was dispensed into medium binding white/solid 1536-well plates (Greiner Bio-One North America Inc., Monroe, NC) using a BioRaptr Flying Reagent Dispenser (FRD, Beckman Coulter, Brea, CA). […] The assay plates were incubated at room temperature for 10 min. Then 2 ul of NADPH regeneration solution was added to each well of the assay plates using an FRD and incubated at room temperature for 1 h. The reaction was stopped by adding 4 ul of detection reagent using an FRD and after 20 min incubation at room temperature the luminescence signal was measured using a ViewLux plate reader (Perkin Elmer, Shelton, CT). Data were expressed as relative luminescence units.
Potency means the concentration at half of the fitted maximal effect.

Row | Structure (SMILES) | Potency
1 | Cc1cccc2c1ccc1ccccc12 | inactive
2 | COc1cccc(-c2ccc(/C=C\CN3CCCCCC3)cc2Cl)c1 | 2.51 µM (active)
3 | C/C(=C\c1ccc(C(=O)O)cc1)c1ccc2c(c1)C(C)(C)CCC2(C)C | inactive
4 | C[C@H]1O[C@@H](O[C@H]2CC[C@@]3(C)[C@H](CC[C@@H]4[C@@H]3C[C@@H](O)[C@]3(C)[C@@H](C5=CC(=O)OC5)CC[C@]43O)C2)C[C@H](O)[C@@H]1O[C@H]1C[C@H](O)[C@H](O[C@H]2C[C@H](O)[C@H](O[C@@H]3O[C@H](CO)[C@@H](O)[C@H](O)[C@H]3O)[C@@H](C)O2)[C@@H](C)O1 | inactive
5 | NC(=O)C1CO1 (stereo not given) | inactive
6 | CCCC(=O)c1cc(O)c(O)cc1O | 51.7 µM (active)
7 | O=C(Nc1ccccc1)c1cc(Cl)ccc1O | 39.9 µM (active)
8 | O=C(NCc1ncc(C(F)(F)F)cc1Cl)c1c(Cl)cccc1Cl | 2.83 µM (active)
9 | Cc1cccc(C)c1C | inactive
10 | C=C(C)CCO | inactive
11 | C/C=C/C(=O)C1=C(C)C=CCC1(C)C | inactive
12 | C=COCCCC | inactive
13 | CN(C[C@@H](CC[N+]12CCC(C3CCCCC3)(CC1)CC2)c1ccc(Cl)c(Cl)c1)C(=O)c1cc(C(F)(F)F)cc(C(F)(F)F)c1 | 15.9 µM (active)
14 | COc1c(Br)cc(Br)c(C)c1Br | inactive
15 | CCCCC/C=C\C=C\C(=O)OCC | 46.7 µM (active)
16 | NC(=O)c1ccccc1Cl | inactive
17 | O=C(CCN1CCC(c2ccccc2)C1)c1ccc2c(c1)OCCO2 (stereo not given) | 2.19 µM (active)
18 | Cn1ccnc1 | inactive
19 | C=CC(C)(C)O | inactive
20 | CC/C=C(\C)C=O | inactive

Row | Structure (SMILES) | Potency
21 | CC/C(=C(/c1ccc(O)cc1)c1ccc(OCCN(C)C)cc1)c1ccccc1 | 18.6 µM (active)
22 | N#CCCOCCC#N | inactive
23 | CCOC=C(C(=O)OCC)C(=O)OCC | inactive
24 | CCCCCCCCCCCCCCCCC(C(=O)O)C(O)(CC(=O)O)C(=O)O (stereo not given) | 34.7 µM (active)
25 | CCc1cccc(CC)c1 | inactive
26 | CN(C)CCOc1ccc(/C(=C(/CCCl)c2ccccc2)c2ccccc2)cc1 | 52.8 µM (active)
27 | C1CCSC1 | inactive
28 | Cc1c(Cl)c(=O)oc2cc(O)ccc12 | inactive
29 | CC1=CC[C@@H](C(C)(C)O)CC1 | inactive
30 | C=CC(=O)OCC(Br)CBr (stereo not given) | inactive
31 | COc1cc(/C=C/C(=O)CC(=O)/C=C/c2ccc(O)c(OC)c2)ccc1O | 35.8 µM (active)
32 | O=C1c2ccccc2C(=O)c2c(Cl)cccc21 | inactive
33 | CCC(O)CO (stereo not given) | inactive
34 | CCC(C)(C)c1ccc(CC(C)CN2C[C@@H](C)O[C@@H](C)C2)cc1 (stereo not given in full) | 6.92 µM (active)
35 | CC(C)c1ccc2sc3ccccc3c(=O)c2c1 | 28.3 µM (active)
36 | Oc1ccc2c(c1)CCC2 | inactive
37 | CN1CCN(CCCN2c3ccccc3Sc3ccc(Cl)cc32)CC1 | 0.275 µM (active)
38 | Nc1ccc2c(S(=O)(=O)O)cccc2c1S(=O)(=O)O | inactive
39 | O=C1CCC/C=C\CCCCCCCCCC1 | inactive
40 | CCn1c2ccccc2c2ccccc21 | inactive
